“And” between values parts separate entries of the source, which are not always exact repeats. Equal values may be shown once. A number with no mark means an inactive call. Results filed as inconclusive are left out. The source made the active and inactive calls. Unless noted, calls come from the whole dose curve; as a rule, active = well fitted curve in the direction sought with a large enough effect; inconclusive = small, poorly fitted or top-dose-only effect, or another doubt; inactive = no such curve, though single readings can be large; an effect the other way counts as inactive or inconclusive.

One assay concerns Tov-21-G. The assay is described as follows: Primary qHTS to identify gynecologic anti-cancer compounds using libraries of approved drugs and bioactive compounds (AID 1345084). Note: nearly all actives have a fitted effect of over 55% in size. Note: potency is the fitted concentration of half-maximal effect. Conditions: Gynecologic cancer cell panel viability, ATPlite luminescence, 48 h; series mostly up to 57.5 µM. The essentials: (§1)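 Measured: luminescence after ATPlite addition (15 min, RT). Exposure: 48 h, 37 C, 5% CO2.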
On the technique in general: In qHTS, concentration-response curves come from the screen itself.

Another assay has as its system Tov112D. The description is as above. As to conditions: Gynecologic cancer cell panel viability, ATPlite luminescence, 48 h; series mostly up to 57.5 µM. The method, boiled down: as §1
A short description of assay [1]: Drug repurposing screens with cells derived from glioblastoma tumor samples (AID 1345199). For activity, negative = cell killing: % is set by controls: 0 for no effect and ±100 for the full control effect. Note: nearly all actives have a fitted effect of over 40% in size. Note: potency is the fitted concentration of half-maximal effect. As to conditions: GBM patient neurospheres viability, ATP luminescence, 48 h. The essentials:
(§2)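 Primary testing used CD133+ neurospheres from four GBM patients, seven concentrations, 48 h exposure and ATP-based viability; confirmation added three slower-growing patient lines.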

The next assay relates to astro. The description is as above. As to conditions: viability, ATP luminescence, 48 h; series mostly up to 45.9 µM. The method, boiled down:
as §2

In assay [2] the target is Nuclear receptor subfamily 1 group I member 2 (Rattus norvegicus) (UniProt Q9R1A7). The assay is described as follows: qHTS assay for small molecule activators of the rat pregnane X receptor (rPXR) signaling pathway (AID 651751; call rule not given here; note: 0% is about no effect). Conditions: rPXR reporter cells, luciferase (One-Glo), 24 h.
Nuclear receptor subfamily 1 group I member 2 (Rattus norvegicus), sequence (Q9R1A7 whole entry, looked up): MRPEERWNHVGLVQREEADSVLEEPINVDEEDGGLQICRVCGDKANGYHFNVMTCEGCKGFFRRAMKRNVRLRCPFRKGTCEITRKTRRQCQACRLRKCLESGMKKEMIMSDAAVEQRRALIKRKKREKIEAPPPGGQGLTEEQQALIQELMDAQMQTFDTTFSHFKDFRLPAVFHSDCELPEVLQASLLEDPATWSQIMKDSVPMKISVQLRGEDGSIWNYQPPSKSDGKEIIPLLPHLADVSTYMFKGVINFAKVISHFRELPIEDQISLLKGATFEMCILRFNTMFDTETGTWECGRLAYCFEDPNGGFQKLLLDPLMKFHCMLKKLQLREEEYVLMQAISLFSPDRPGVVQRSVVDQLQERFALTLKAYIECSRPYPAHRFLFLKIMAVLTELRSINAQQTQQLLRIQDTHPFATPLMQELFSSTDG
Assay [3] is described as follows: qHTS assay for small molecule activators of the human pregnane X receptor (PXR) signaling pathway (AID 720659; call rule not given here; note: 0% is about no effect).
Assay [4] can be described thus: qHTS assay to identify inhibitors of the type 1 interferon - major histocompatibility complex class I in skeletal muscle: Counter screen cell viability and HiBit confirmation (AID 1347412). Note: potency is the fitted concentration of half-maximal effect; nearly all actives have a fitted effect of over 60% in size. As to conditions: iHSKM muscle cells + IFN-b, HiBiT or CellTiter-Glo, 24 h. The essentials:
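Luminescence read-out: Nano-Glo HiBiT lytic signal from C-terminally HiBiT-tagged HLA-B in CRISPR-edited human myoblasts, plus CellTiter Glo ATP as viability counter screen. IFN-beta 4.0 ng/ml; 24 hrs treatment at 37 C, 5% CO2.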

The mark [5] stands for this setting: at 45.9 µM (top of the series), tumour line B.
Where [6] appears, read: at 45.9 µM (top of the series), tumour line D.
[7] abbreviates: at 46.1 µM (top of the series), tumour line C.
Setting [8] is: at 20 µM (top of the series), tumour line C.
The mark [9] stands for this setting: at 21.2 µM (top of the series), tumour line B.
The mark [10] stands for this setting: at 21.2 µM (top of the series), tumour line D.
The mark [11] stands for this setting: at 91.6 µM (top of the series), tumour line B.
[12] abbreviates: at 99.2 µM (top of the series), tumour line C.

With `Nc1ccc(C(=O)O)c(O)c1`, the Potency entry in the assay on Tov-21-G and in the assay with Tov112D was “inactive” in each case. Further, the activity, negative = cell killing in assay [1] (setting [5]) is -5.49%; in assay [1] (setting [6]), 3.71%; in assay [1] (at 46 µM (top of the series), tumour line A), -9.87%; in assay [1] (setting [7]) it was -6.08%.
With `Cc1ccc(C(=O)c2ccc(CC(=O)O)n2C)cc1`, the Potency result in the assay with Tov-21-G, with Tov112D and in the assay with astro was “inactive” throughout. Moreover, the activity, negative = cell killing in assay [1] (setting [8]) is -5.11%; in assay [1] (setting [9]), -9.02%; in assay [1] (setting [10]), -3.08%; in assay [1] (at 21.3 µM (top of the series), tumour line A), -10.3%.
Turning to `NCCO`, the Potency result with Tov-21-G, with Tov112D and in the assay on astro was “inactive” each time. For the same compound, the activity, negative = cell killing in assay [1] (setting [11]) is -4.71%; in assay [1] (at 91.6 µM (top of the series), tumour line D) it was -21.3%; in assay [1] (setting [12]), -29.9%. In addition, the max response in assay [2] is -4.55%. Also, the compound was classed as inactive in assay [3].
As for `S=c1[nH]c2ccccc2s1`, the Potency result with Tov-21-G and with Tov112D was “inactive” throughout. The activity, negative = cell killing in assay [1] (setting [5]) was -16.2%; in assay [1] (setting [7]), -8.66%. Further, in assay [1] (tumour line A), the Potency is 39.8 µM (active). Moreover, the max response in assay [2] is 4.63% and 1.9%. In addition, the outcome in assay [3] was inactive.
Consider `N=c1ccn2c(n1)O[C@H]1[C@H](O)[C@@H](CO)O[C@H]12`, for which the activity, negative = cell killing is -31.3% in assay [1] (setting [6]) and -5.87% in assay [1] (setting [7]).
For the compound `COC(=O)[C@H]1[C@H]2C[C@@H]3c4[nH]c5cc(OC)ccc5c4CCN3C[C@H]2C[C@@H](OC(=O)/C=C/c2cc(OC)c(OC)c(OC)c2)[C@@H]1OC`, the Potency result in the assay on Tov-21-G, with Tov112D and with astro was “inactive” in each case. The figures for the activity, negative = cell killing in assay [1] (setting [8]) and in assay [1] (setting [10]) were -5.29% and -21.8%, respectively. In addition, in assay [1] (tumour line A), the Potency was 10 µM (active).
Take `CCCSc1ccc2nc(NC(=O)OC)[nH]c2c1`: the Potency in the assay on Tov-21-G is 2 µM (active); in the assay on Tov112D, 1.12 µM (active); with astro it was 0.501 µM (active).
As to `O=C(Nc1ccc(C(=O)O)c(O)c1)c1ccccc1`, the Potency result with Tov-21-G, in the assay with Tov112D and in the assay on astro was “inactive” in each case. Further, the activity, negative = cell killing in assay [1] (setting [5]) was -14.9%; in assay [1] (setting [6]) it was -3.46%; in assay [1] (setting [7]), -18.9%.
For the compound `Nc1ccc(O)c(C(=O)O)c1`, the Potency result in the assay with Tov-21-G, in the assay on Tov112D and in the assay with astro was “inactive” throughout. Besides, the activity, negative = cell killing in assay [1] (setting [5]) is -12.4%; in assay [1] (setting [6]), 5.07%; in assay [1] (setting [7]), 2.81%. Besides, in assay [2], the max response was -0.0122% and -1.86%. Moreover, the outcome in assay [3] was inactive.
`Cc1ccc2c(n1)Oc1ccc(C(C)C(=O)OCC(=O)N(C)C)cc1C2` (stereo not given): the Potency result with Tov-21-G, with Tov112D and in the assay with astro was “inactive” each time. In addition, the activity, negative = cell killing in assay [1] (setting [5]) was -2.21% and -4.54%; in assay [1] (setting [6]), -24.2% and -10.3%; in assay [1] (setting [7]) it was -14.5% and 2.44%.
On to `CN(C)CCn1nnnc1SCC1=C(C(=O)O)N2C(=O)[C@@H](NC(=O)Cc3csc(N)n3)[C@H]2SC1`, for which the Potency result with Tov-21-G, in the assay with Tov112D and in the assay on astro was “inactive” each time. The activity, negative = cell killing was 7.42% in assay [1] (setting [8]), -1.03% in assay [1] (setting [9]) and -12.5% in assay [1] (setting [10]).
Consider `COc1cccc2c1C(=O)c1c(O)c3c(c(O)c1C2=O)C[C@@](O)(C(=O)CO)C[C@@H]3O[C@H]1C[C@H](N)[C@H](O[C@@H]2CCCCO2)[C@H](C)O1`, for which the Potency with Tov112D was 1.58 µM (active).
`Nc1nc2ccc([N+](=O)[O-])cc2s1`: the Potency result in the assay with Tov-21-G and in the assay with Tov112D was “inactive” throughout. For the same compound, the activity, negative = cell killing is -13.3% in assay [1] (setting [11]) and -20.5% in assay [1] (setting [12]). Further, in assay [1] (tumour line A), the Potency is 39.8 µM (active). Moreover, the max response in assay [2] was -3.29%. For the same compound, the outcome in assay [3] was inactive.
As to `c1ccc2sc(SN3CCOCC3)nc2c1`, the Potency result in the assay with Tov-21-G, in the assay with Tov112D and in the assay on astro was “inactive” throughout. Also, the activity, negative = cell killing in assay [1] (setting [5]) was -16.5%; in assay [1] (setting [6]), -19.8%; in assay [1] (setting [7]), -23.9%.
Consider `N=C1N=C(N)c2cc3ccccc3cc21`, for which the Potency is 35.5 µM (active) with Tov-21-G and 39.8 µM (active) in the assay with astro.
Take `COC(=O)c1nc(Cl)c(Cl)nc1N`: the Potency in the assay on Tov-21-G was 12.6 µM (active); with Tov112D, 3.16 µM (active); in assay [4] (HiBiT) it was 2.22 µM (active); in assay [4] (Viability), 11.1 µM (active).
In the case of `CN1[C@@H]2CC[C@H]1CC(OC(c1ccccc1)c1ccccc1)C2` (stereo not given in full), the Potency result with Tov-21-G, with Tov112D and in the assay with astro was “inactive” each time. In assay [1] (setting [5]), the activity, negative = cell killing is -9.62%. Besides, the Potency in assay [1] (tumour line A) is 7.08 µM (active).
Turning to `CC(N)C(=O)OC(C)(C)Cc1ccc(Cl)cc1` (stereo not given), the Potency entry in the assay on Tov-21-G, in the assay on Tov112D and in the assay on astro was “inactive” each time. Moreover, the activity, negative = cell killing is -21.1% in assay [1] (setting [5]) and -21.2% in assay [1] (setting [6]). Also, the Potency in assay [1] (tumour line A) is 20 µM (active).
`CN(C)c1ccc(C(=C2C=CC(=[N+](C)C)C=C2)c2ccccc2)cc1`: the Potency in the assay on Tov112D is 2 µM (active); in assay [4] (HiBiT), 1.98 µM (active); in assay [4] (Viability), 3.94 µM (active). Further, the result in assay [3] was inactive.

Source of the values: PubChem BioAssay (NCATS).
